Screens as filed in PubChem.
PLK1 PBD block = blocks phosphopeptide binding to human PLK1 polo-box domain; P53350; Plk1 PBD binding of FITC phosphopeptide, fluorescence polarization; Potency, µM, hits mostly inhibitors; hit rate 2.8% among 360,000; AID 720504; also: series mostly up to about 57 µM; nearly all actives have a fitted effect of over 65% in size
BAZ2B inh = inhibitors of human BAZ2B bromodomain; Q9UIF8; AlphaScreen BAZ2B-H3K14Ac peptide displacement; Potency, µM (series often up to 114 µM), usual class: inhibitors; hit rate 4.4% among 360,000; AID 504333; also: nearly all actives have a fitted effect of over 60% in size
Target sequence (Q9UIF8 whole entry, looked up): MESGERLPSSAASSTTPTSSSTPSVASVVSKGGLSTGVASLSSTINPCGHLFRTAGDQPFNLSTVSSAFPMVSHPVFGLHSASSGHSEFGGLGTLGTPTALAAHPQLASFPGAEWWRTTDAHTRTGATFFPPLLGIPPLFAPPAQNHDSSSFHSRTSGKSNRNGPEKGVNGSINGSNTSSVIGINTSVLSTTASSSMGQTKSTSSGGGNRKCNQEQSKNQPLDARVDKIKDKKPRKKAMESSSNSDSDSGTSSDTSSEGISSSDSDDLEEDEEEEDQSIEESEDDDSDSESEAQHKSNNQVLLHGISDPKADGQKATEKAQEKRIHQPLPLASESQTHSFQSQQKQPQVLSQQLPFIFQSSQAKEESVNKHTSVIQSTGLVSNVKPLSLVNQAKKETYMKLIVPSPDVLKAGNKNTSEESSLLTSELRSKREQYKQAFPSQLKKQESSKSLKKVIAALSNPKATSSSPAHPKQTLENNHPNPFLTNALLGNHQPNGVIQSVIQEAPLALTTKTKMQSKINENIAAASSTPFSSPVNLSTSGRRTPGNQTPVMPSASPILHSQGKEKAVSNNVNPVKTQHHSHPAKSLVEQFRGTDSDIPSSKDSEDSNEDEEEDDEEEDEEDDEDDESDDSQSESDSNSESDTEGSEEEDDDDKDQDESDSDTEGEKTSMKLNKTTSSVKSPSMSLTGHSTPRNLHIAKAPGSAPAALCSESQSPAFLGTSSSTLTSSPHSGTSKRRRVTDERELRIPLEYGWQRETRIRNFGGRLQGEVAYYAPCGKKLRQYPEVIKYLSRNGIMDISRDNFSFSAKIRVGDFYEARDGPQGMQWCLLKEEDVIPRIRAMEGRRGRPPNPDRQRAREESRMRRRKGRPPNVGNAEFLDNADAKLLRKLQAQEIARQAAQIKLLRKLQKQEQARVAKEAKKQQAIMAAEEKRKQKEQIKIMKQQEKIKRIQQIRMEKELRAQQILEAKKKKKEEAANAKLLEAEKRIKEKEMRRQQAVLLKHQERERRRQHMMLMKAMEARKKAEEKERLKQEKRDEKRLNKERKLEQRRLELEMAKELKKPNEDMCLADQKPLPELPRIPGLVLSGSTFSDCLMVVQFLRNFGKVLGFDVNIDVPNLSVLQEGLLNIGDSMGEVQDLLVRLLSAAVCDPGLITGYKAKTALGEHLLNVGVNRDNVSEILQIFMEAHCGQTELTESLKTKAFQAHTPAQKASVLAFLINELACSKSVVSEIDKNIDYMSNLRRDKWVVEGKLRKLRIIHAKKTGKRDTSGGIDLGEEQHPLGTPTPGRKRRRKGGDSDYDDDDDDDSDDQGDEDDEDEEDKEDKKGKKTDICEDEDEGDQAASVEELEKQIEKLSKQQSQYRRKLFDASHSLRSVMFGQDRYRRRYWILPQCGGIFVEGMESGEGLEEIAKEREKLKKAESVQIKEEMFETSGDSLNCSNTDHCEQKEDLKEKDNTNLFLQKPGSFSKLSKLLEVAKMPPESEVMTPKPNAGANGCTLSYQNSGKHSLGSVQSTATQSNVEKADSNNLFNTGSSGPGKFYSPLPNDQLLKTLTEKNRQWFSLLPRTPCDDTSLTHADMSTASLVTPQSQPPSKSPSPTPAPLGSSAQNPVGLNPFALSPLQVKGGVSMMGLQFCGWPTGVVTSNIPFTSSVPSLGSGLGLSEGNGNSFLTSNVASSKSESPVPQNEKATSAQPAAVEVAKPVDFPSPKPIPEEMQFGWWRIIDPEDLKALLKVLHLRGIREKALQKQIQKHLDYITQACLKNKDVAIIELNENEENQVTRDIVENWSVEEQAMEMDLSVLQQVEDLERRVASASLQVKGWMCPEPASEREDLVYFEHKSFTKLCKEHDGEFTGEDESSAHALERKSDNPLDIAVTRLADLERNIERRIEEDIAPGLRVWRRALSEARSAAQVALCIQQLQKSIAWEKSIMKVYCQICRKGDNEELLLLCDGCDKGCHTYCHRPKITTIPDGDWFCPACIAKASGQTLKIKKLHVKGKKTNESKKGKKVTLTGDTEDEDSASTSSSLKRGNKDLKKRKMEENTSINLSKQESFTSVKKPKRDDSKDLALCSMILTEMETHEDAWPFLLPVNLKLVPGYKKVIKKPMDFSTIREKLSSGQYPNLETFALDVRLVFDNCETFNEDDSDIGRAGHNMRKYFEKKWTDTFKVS
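Protein-peptide AlphaScreen: BAZ2B 50 nM, b-H3K14Ac 50 nM, 1x PBS pH 7.4 + 0.01% Tween-20. Preincubation 30 min RT; cpd 30 min RT (top 110 uM); beads 20 min RT, light-protected.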
HP1b binding inh = inhibitors of HP1-beta chromodomain binding to methylated histone tails; P83916; AlphaScreen HP1-beta / biotin-H3K9me3 peptide binding; Potency, µM (titrated, usually from 114 µM), most hits filed as inhibitors; hit rate 0.56% among 390,000; AID 540317; also: nearly all actives have a fitted effect of over 70% in size
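AlphaScreen: HP1-beta (50 nM) preformed 30 min with biotin-H3(1-18)K9me3 peptide (50 nM) in PBS pH 7.4, 0.01% Tween-20. Compound added for 30 min at RT, then streptavidin donor/nickel chelate acceptor beads (10 ug/mL) for 30 min.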
G9a block = inhibitors of human histone lysine methyltransferase G9a. Q96KQ7. G9a H3K9 monomethylation, AlphaScreen, 2 h. Potency, µM (highest dose often 102 µM), hits mostly inhibitors. hit rate 8.8% among 350,000. AID 504332; also: nearly all actives have a fitted effect of over 75% in size
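G9a (20 nM) preincubated 15 min RT with compounds, then 500 nM biotinylated H3K9 peptide and 20 uM SAM added; 2 h RT reaction. Monomethyl-H3K9 product detected by AlphaScreen with anti-H3K9me1 antibody, streptavidin donor and anti-rabbit IgG acceptor beads.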
PI5P4Ka inh = PI5P4K alpha (human) kinase inhibition; P48426; PI5P4Kalpha enzyme, ADP-Glo luminescence, 60 min; stronger effect = lower value; max response, %; hit rate 1.2% among 330,000; AID 652105; active = max response of -50% or lower; inconclusive = between -30% and -50%; inactive = -30% or higher; also: value at the top dose of about 77 µM
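Quantitative HTS of the MLSMR library against PI5P4Kalpha with substrate. ATP added last at 5 microM final; room temperature, 60 minutes. Remaining ATP depleted, ADP converted and read as luminescence.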
JMJD2A Tudor = blocks the human JMJD2A Tudor domain; O75164; AlphaScreen JMJD2A-Tudor / H3K4me3 peptide binding; AID 504339; hit rate 4.4% among 390,000; Potency, µM (series often up to 114 µM), usual class: inhibitors; also: nearly all actives have a fitted effect of over 50% in size
Each line names hits and unclear results; the compound was inactive in the other large screens. Compounds with a hit are over-represented: about 12% of the library has one in this group of screens. Unless noted, calls follow the shape of the dose curve; as a rule, active = well fitted curve in the direction sought with a large enough effect; inconclusive = small, poorly fitted or top-dose-only effect, or another doubt; inactive = no such curve, though single readings can be large; an effect the other way counts as inactive or inconclusive.

COc1cccc(Nc2sc(C(=O)c3ccc(Cl)cc3)c(N)c2C(=O)NCCc2ccc(OC)c(OC)c2)c1	BAZ2B inh inconclusive, G9a block 10µM, JMJD2A Tudor inconclusive (no result: PLK1 PBD block, PI5P4Ka inh)
Cc1cc(C(F)F)n2nc(C(=O)Nc3sc4c(c3C#N)CCC4)nc2n1	PLK1 PBD block 27µM, BAZ2B inh inconclusive, HP1b binding inh inconclusive, G9a block 50µM
O=C(NCc1cnn(-c2ccc(F)cc2)c1)C1CCC(=O)N(C2CC2)C1 (stereo not drawn)	none (no result: G9a block)
COc1cccc(N2C(=O)C(CC(=O)Nc3cccc(F)c3)N(C(C)C)C2=O)c1 (stereo not drawn)	none (no result: PLK1 PBD block, PI5P4Ka inh)
O=C(O)CCn1cc(/C=C/C(=O)c2ccc(Cl)cc2)c(-c2ccc(Br)cc2)n1	PLK1 PBD block inconclusive, G9a block 79µM
CCOCCn1ccc2c(OCC(=O)NCc3ccc(F)cc3)cccc2c1=O	none (no result: PLK1 PBD block, PI5P4Ka inh)
COc1ccc(/C=N/Nc2ccc(C(F)(F)F)cc2[N+](=O)[O-])cc1O	PLK1 PBD block inconclusive, BAZ2B inh inconclusive, HP1b binding inh inconclusive, G9a block inconclusive, JMJD2A Tudor 89µM
O=C(Nc1cccc(S(=O)(=O)Nc2ccc(Cl)cc2)c1)c1ccc(Cl)nc1	G9a block 79.4µM
O=C(Cn1c(=O)nc(-c2ccccc2)c2ccccc21)NCc1ccc(Cl)cc1	none (no result: PLK1 PBD block, PI5P4Ka inh)
C#CCOCCOCCOCCNc1nc(N2CCN(C(=O)[C@H](CC(N)=O)n3cc([C@@H](N)CC(N)=O)nn3)CC2)nc(N2CCN(C(=O)[C@H](CC(N)=O)n3cc([C@@H](N)CC(N)=O)nn3)CC2)n1	JMJD2A Tudor 25µM (no result: BAZ2B inh, G9a block)
COc1ccc([C@@H]2[C@H]3CN(C(C)=O)CC=C3C(C#N)=C(N)C2(C#N)C#N)c2ccccc12	G9a block 45µM
O=C(NNC(=O)C12CC3CC(CC(C3)C1)C2)c1ccncc1	G9a block 40µM
O=C(CSc1ncccn1)NCC1CCCO1 (stereo not drawn)	none (no result: BAZ2B inh, G9a block)
CC(=O)Nc1nnc(SCC(=O)NCC2CCCO2)s1 (stereo not drawn)	G9a block inconclusive (no result: PI5P4Ka inh)
COc1ccccc1NC(=O)CSc1nnc(-c2ccc(NC(C)=O)cc2)n1C	BAZ2B inh inconclusive, G9a block inconclusive
COC(CNC(=S)Nc1ccc([N+](=O)[O-])cc1)OC	none
COc1ccccc1N1CCN(C(=O)C2CCN(C(=O)c3ccc(C(C)(C)C)cc3)CC2)CC1	none
O=C(O)CNCC1COc2ccccc2O1 (stereo not drawn)	BAZ2B inh inconclusive, G9a block 17.8µM, JMJD2A Tudor 3.98µM (no result: PI5P4Ka inh)
Cc1nnc(SCC(=O)NCC(=O)Nc2ccc(F)c(F)c2F)n1Cc1ccccc1	none (no result: BAZ2B inh)
CCc1ccc(NC(=O)Cn2cnc3sc(C)c(S(=O)(=O)N4CCN(c5ccccc5OC)CC4)c3c2=O)cc1	none (no result: PLK1 PBD block, PI5P4Ka inh)
O=C(Cc1ccccc1)NCC(=O)N1CCc2ccccc2C1	none
O=[N+]([O-])c1cccc(-c2c[n+]3c(n2-c2ccccc2)SCC3)c1	none (no result: BAZ2B inh)
CCOc1c(Br)cc(Br)cc1/C=C1\SC(N)=NC1=O	BAZ2B inh inconclusive, JMJD2A Tudor 25µM (no result: G9a block)
CCC(=O)c1c[nH]c(C(=O)NCc2cccs2)c1	none
CC(NC(=O)CN1CCN(c2ccccc2F)CC1)c1ccccc1 (stereo not drawn)	none
Cc1cc(C)c2nc(NC(=O)c3ccc(S(=O)(=O)N4CCCC4)cc3)sc2c1	none (no result: PLK1 PBD block, PI5P4Ka inh)
O=C(Cn1nc(-c2cccc(Cl)c2)ccc1=O)NCC1COCCO1 (stereo not drawn)	BAZ2B inh 79µM
C=CCNC(=O)/C(C#N)=C/c1c(N2CCN(c3ccc(OC)cc3)CC2)nc2c(C)cccn2c1=O	PLK1 PBD block inconclusive, BAZ2B inh inconclusive, HP1b binding inh inconclusive, JMJD2A Tudor 25µM
COc1ccc(N2CCN(CC(=O)Nc3ccc(SC(F)F)cc3)CC2)cc1	BAZ2B inh 40µM, G9a block inconclusive, JMJD2A Tudor inconclusive
COCCCn1cn[nH]c1=S	G9a block inconclusive, JMJD2A Tudor inconclusive
Cn1c(SCC(=O)c2ccccc2)nnc1C1CC1	PLK1 PBD block inconclusive, G9a block 40µM
N#Cc1ccccc1OCC(O)CNCCNC(=O)Nc1ccccc1 (stereo not drawn)	none (no result: PLK1 PBD block, BAZ2B inh, HP1b binding inh, PI5P4Ka inh, JMJD2A Tudor)
CC(C)Cc1ccc(C(C)C(=O)Nc2nccs2)cc1 (stereo not drawn)	G9a block inconclusive (no result: PI5P4Ka inh)
CCN(CC)S(=O)(=O)c1cc(OC)ccc1N=Nc1ccc(O)c2ncccc12	BAZ2B inh 20µM, HP1b binding inh inconclusive, G9a block 8.9µM, JMJD2A Tudor 13µM
COc1ccc(CCNC(=O)c2ccc(CNS(=O)(=O)c3cc(C)ccc3C)cc2)cc1OC	G9a block 22µM
O=C(Nc1ccc(Br)cc1Cl)c1cnccn1	PLK1 PBD block inconclusive, JMJD2A Tudor 50µM (no result: PI5P4Ka inh)
